From PubChem BioAssay AID1159580 (chemical genetic matrix, 2015)
Several values for one entry are separate records, joined by “and”; a condition that tells them apart may be missing. Equal entries are not always repeated. The whole screen tested about 5,500 compounds, of which about 2,000 (36%) were called active. Not shown: some 18% with an inconclusive outcome. Cut-off read from the data, not from the text of the source: active = normalized growth mostly below about 0.91 (no sharp cut-off); inconclusive = no clear call, values can overlap the other calls; inactive = mostly above about 0.92. The list shows a part of the results.

Test: chemical genetic growth profiling, strain panel (AID 1159580);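 note: tested at 20 µM; growth read once vehicle control cultures reached saturation at 30 °C; 1 = growth at the plate median or of vehicle wells; lower values mean less growth of the strain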
Conditions: S. cerevisiae deletion strains, growth OD

Measured: normalized growth

CCC(/C=C/[C@@H](C)[C@H]1CCC2C3CC=C4C[C@@H](O)CC[C@]4(C)C3CC[C@@]21C)C(C)C (some centres undefined)
inactive: locus YAL013W, strain DEP1, active compounds read low 0.999 | locus YAL021C, strain ccr4, active compounds read low 1.02 | locus YAL026C, strain drs2, active compounds read low 0.935 | locus YAL030W, strain snc1, active compounds read low 0.99 | locus YBL061C, strain skt5, active compounds read low 0.997 | locus YBR009C, strain hhf1, active compounds read low 0.972 | locus YBR021W, strain FUR4, active compounds read low 1.04 | locus YBR023C, strain chs3, active compounds read low 0.988 | locus YBR171W, strain sec66, active compounds read low 0.985 | locus YBR229C, strain ROT2, active compounds read low 0.993 | locus YBR231C, strain swc5, active compounds read low 0.988 | locus YBR279W, strain paf1, active compounds read low 0.994 | locus YCL011C, strain gbp2, active compounds read low 0.968 | locus YCL016C, strain dcc1, active compounds read low 1 | locus YCL029C, strain bik1, active compounds read low 1 | locus YCL061C, strain MRC1, active compounds read low 1.01 | locus YCL069W, strain vba3, active compounds read low 0.99 | locus YCR088W, strain abp1, active compounds read low 0.994 | locus YDL005C, strain med2, active compounds read low 0.983 | locus YDL035C, strain GPR1, active compounds read low 1.02 | locus YDL040C, strain nat1, active compounds read low 0.987 | locus YDL074C, strain BRE1, active compounds read low 0.992 | locus YDL101C, strain DUN1, active compounds read low 1.01 | locus YDL185W, strain tfp1, active compounds read low 0.986 | locus YDL192W, strain arf1, active compounds read low 0.986 | locus YDR001C, strain nth1, active compounds read low 0.991 | locus YDR069C, strain doa4, active compounds read low 1.01 | locus YDR101C, strain arx1, active compounds read low 0.987 | locus YDR137W, strain rgp1, active compounds read low 0.931 | locus YDR150W, strain NUM1, active compounds read low 1.02 | locus YDR159W, strain sac3, active compounds read low 0.959 | locus YDR162C, strain NBP2, active compounds read low 1.02 | locus YDR195W, strain ref2 0.963 | locus YDR297W, strain sur2, active compounds read low 0.991 | locus YDR318W, strain mcm21, active compounds read low 0.987 | locus YDR334W, strain swr1, active compounds read low 0.988 | locus YDR335W, strain msn5, active compounds read low 0.982 | locus YDR388W, active compounds read low 0.989 | locus YDR392W, strain spt3, active compounds read low 0.894 | locus YDR502C, strain sam2, active compounds read low 0.992 | locus YEL003W, strain gim4, active compounds read low 0.982 | locus YEL037C, strain rad23, active compounds read low 0.976 | locus YEL061C, strain CIN8 (second series), active compounds read low 0.979 | locus YEL061C, strain CIN8, active compounds read low 0.999 | locus YER015W, strain faa2, active compounds read low 1 | locus YER016W, strain bim1, active compounds read low 0.979 | locus YER110C, active compounds read low 0.995 | locus YER111C, strain swi4, active compounds read low 0.99 | locus YER155C, strain BEM2 (second series), active compounds read low 0.993 | locus YER155C, strain BEM2, active compounds read low 0.986 | locus YER167W, strain BCK2, active compounds read low 0.997 | locus YFR010W, strain ubp6, active compounds read low 0.997 | locus YGL078C, strain dbp3, active compounds read low 0.991 | locus YGL086W, strain mad1, active compounds read low 1.02 | locus YGL167C, strain pmr1, active compounds read low 0.975 | locus YGL173C, strain kem1, active compounds read low 0.983 | locus YGL227W, strain vid30, active compounds read low 0.985 | locus YGL240W, strain doc1, active compounds read low 0.998 | locus YGL248W, strain PDE1, active compounds read low 1 | locus YGL253W, strain hxk2, active compounds read low 0.962 | locus YGR135W, strain pre9, active compounds read low 0.989 | locus YGR252W, strain gcn5, active compounds read low 0.971 | locus YHR013C, strain ard1, active compounds read low 0.957 | locus YHR027C, strain rpn1, active compounds read low 0.996 | locus YHR030C, strain SLT2, active compounds read low 1 and 0.954 | locus YHR079C, strain IRE1 (second series), active compounds read low 0.991 | locus YHR079C, strain IRE1, active compounds read low 0.964 | locus YHR094C, strain hxt1, active compounds read low 0.995 | locus YHR129C, strain ARP1, active compounds read low 0.999 | locus YHR142W, strain chs7, active compounds read low 1.02 | locus YHR200W, strain rpn10, active compounds read low 0.981 | locus YIL066C, strain RNR3, active compounds read low 1 | locus YIL073C, strain SPO22, active compounds read low 1 | locus YIL125W, strain kgd1, active compounds read low 1.02 | locus YIR030C, strain dcg1, active compounds read low 1 | locus YJL092W, strain hpr5, active compounds read low 0.998 | locus YJL095W, strain BCK1 (second series), active compounds read low 0.997 | locus YJL095W, strain BCK1, active compounds read low 1.01 and 0.976 | locus YJL115W, strain asf1, active compounds read low 0.993 | locus YJL129C, strain trk1, active compounds read low 1.01 | locus YJL134W, strain LCB3, active compounds read low 0.997 | locus YJL154C, strain vps35, active compounds read low 0.981 | locus YJL164C, strain tpk1, active compounds read low 1 | locus YJL166W, strain qcr8, active compounds read low 0.981 | locus YJL168C, strain set2, active compounds read low 0.997 | locus YJL187C, strain SWE1 (second series), active compounds read low 1 | locus YJL187C, strain SWE1, active compounds read low 0.993 | locus YJR043C, strain POL32, active compounds read low 1.04 | locus YJR066W, strain TOR1, active compounds read low 0.929 | locus YKL009W, strain mrt4, active compounds read low 1.02 | locus YKL068W, active compounds read low 0.994 | locus YKL085W, strain MDH1 (second series), active compounds read low 0.993 | locus YKL085W, strain MDH1, active compounds read low 0.993 | locus YKL160W, strain elf1, active compounds read low 1.04 | locus YKR001C, strain vps1, active compounds read low 1.02 | locus YKR026C, strain gcn3, active compounds read low 0.984 | locus YKR091W, strain srl3, active compounds read low 0.99 | locus YLL001W, strain dnm1, active compounds read low 1 | locus YLL026W, active compounds read low 1.01 | locus YLL041C, strain sdh2, active compounds read low 1 | locus YLR027C, strain aat2, active compounds read low 0.984 | locus YLR039C, strain RIC1, active compounds read low 0.964 | locus YLR058C, strain SHM2, active compounds read low 0.998 | locus YLR102C, strain apc9, active compounds read low 0.992 | locus YLR113W, strain HOG1, active compounds read low 0.951 | locus YLR221C, strain rsa3, active compounds read low 1 | locus YLR258W, strain gsy2, active compounds read low 0.991 | locus YLR262C, strain YPT6 (second series), active compounds read low 0.917 | locus YLR262C, strain YPT6, active compounds read low 1.01 | locus YLR268W, strain sec22, active compounds read low 0.987 | locus YLR320W, strain mms22, active compounds read low 0.998 | locus YLR330W, strain CHS5, active compounds read low 1 | locus YLR342W, strain FKS1 (second series), active compounds read low 1.05 | locus YLR342W, strain FKS1, active compounds read low 0.986 | locus YLR357W, strain rsc2, active compounds read low 1.03 | locus YLR370C, strain arc18, active compounds read low 0.988 | locus YLR371W, strain rom2, active compounds read low 0.999 | locus YLR384C, strain iki3, active compounds read low 0.982 | locus YLR418C, strain cdc73, active compounds read low 1.03 | locus YML016C, strain PPZ1, active compounds read low 0.991 | locus YML032C, strain rad52, active compounds read low 0.994 | locus YML120C, strain ndi1, active compounds read low 0.99 | locus YML124C, strain tub3, active compounds read low 0.992 | locus YMR058W, strain fet3, active compounds read low 0.984 | locus YMR078C, strain ctf18, active compounds read low 0.987 | locus YMR125W, strain sto1, active compounds read low 0.975 | locus YMR129W, active compounds read low 1 | locus YMR205C, strain PFK2, active compounds read low 0.981 | locus YMR223W, strain ubp8, active compounds read low 0.974 | locus YMR231W, strain pep5, active compounds read low 0.99 | locus YMR263W, strain SAP30, active compounds read low 1.02 | locus YMR307W, strain GAS1, active compounds read low 1.11 | locus YNL067W, strain RPL9B, active compounds read low 1.02 | locus YNL071W, strain lat1, active compounds read low 0.986 | locus YNL128W, strain TEP1, active compounds read low 1 | locus YNL183C, strain NPR1, active compounds read low 0.904 | locus YNL209W, strain ssb2, active compounds read low 0.993 | locus YNL233W, strain BNI4, active compounds read low 1.02 | locus YNL248C, strain rpa49, active compounds read low 0.987 | locus YNL250W, strain rad50, active compounds read low 0.991 | locus YNL271C, strain bni1, active compounds read low 0.99 | locus YNL298W, strain CLA4, active compounds read low 1 | locus YNL307C, strain MCK1, active compounds read low 1.01 | locus YNL322C, strain KRE1 (second series), active compounds read low 0.989 | locus YNL322C, strain KRE1, active compounds read low 0.995 | locus YNR049C, strain mso1, active compounds read low 0.979 | locus YNR052C, strain pop2, active compounds read low 0.983 | locus YOL012C, strain htz1 1.17 | locus YOL147C, strain pex11, active compounds read low 0.992 | locus YOR001W, strain rrp6, active compounds read low 1.01 | locus YOR061W, strain CKA2, active compounds read low 1 | locus YOR069W, strain VPS5, active compounds read low 0.992 | locus YOR070C, strain gyp1, active compounds read low 0.976 | locus YOR080W, strain dia2, active compounds read low 0.989 | locus YOR083W, strain WHI5, active compounds read low 1.05 | locus YOR106W, strain vam3, active compounds read low 0.999 | locus YOR136W, strain idh2, active compounds read low 0.995 | locus YOR144C, strain elg1, active compounds read low 0.987 | locus YOR184W, strain ser1, active compounds read low 1 | locus YOR231W, strain MKK1, active compounds read low 0.984 | locus YOR265W, strain rbl2, active compounds read low 0.989 | locus YOR270C, strain vph1, active compounds read low 0.909 | locus YOR290C, strain snf2, active compounds read low 0.921 | locus YOR316C, strain cot1, active compounds read low 0.989 | locus YPL051W, strain arl3, active compounds read low 1.01 | locus YPL078C, strain atp4, active compounds read low 1.01 | locus YPL106C, strain sse1, active compounds read low 0.996 | locus YPL240C, strain hsp82, active compounds read low 1.02 | locus YPL256C, strain CLN2, active compounds read low 0.962 | locus YPR119W, strain clb2, active compounds read low 0.99 | locus YPR141C, strain kar3, active compounds read low 0.994 | locus YPR163C, strain tif3, active compounds read low 0.997 | locus YPR167C, strain met16, active compounds read low 0.992 | strain wtn01, active compounds read low 0.996
